Screening data deposited in PubChem by ICCB-Longwood Screening Facility, Harvard Medical School.
The entries come from a sample that favours hits as a whole.
Bm FixLJ act – B. multivorans fixK reporter activation; B. multivorans fixK-promoter GFP reporter, 18 h; stronger effect = higher value; z-score (test concentration not listed); 29,000 compounds, 0.3% hits; AID 1918990;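 active = replicate mean overnight rise in green fluorescent reporter signal, 3 or more SD over negative controls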
An asterisk follows results filed as active.

SMILES	Bm FixLJ act
CCC(C)CN1CCOC2(CCN(C(=O)c3nsnc3C)CC2)CC1=O (stereo not given)	0
COc1ccc(CNC(=O)c2cc(Nc3ccc(OC)cc3OC)nc3ccccc23)cc1	1.38
Cc1cc2c(c3oc(=O)c4ccccc4c13)CN(Cc1ccc(F)cc1)CO2	5.29*
CSc1ncc(C(=O)N(C)C(C)Cc2cnccn2)cn1 (stereo not given)	0.19
COc1ccc(C2=C(N3CCN(c4cc(Cl)ccc4C)CC3)c3ccccc3C2=O)cc1	-0.7
CC(=O)c1ccc(NC(=O)C2CCC(CNS(=O)(=O)c3cccs3)CC2)cc1 (stereo not given)	0.41
COCc1noc(CNC(=O)c2ccc(N(C)S(C)(=O)=O)cc2)n1	3.01*
CCOc1ccc2ncc3c(-c4cccc(OC)c4)nn(-c4ccccc4)c3c2c1	3.31*
O=C(Nc1onc2c1CCCC2)c1ccc(Cl)cc1	-1.29
O=C1C2=C(Nc3ccccc3SC2c2ccc(C(F)(F)F)cc2)c2ccccc21 (stereo not given)	1.37
O=C1NCC2(CCCN(Cc3nc(-c4ccc(F)cc4)cs3)C2)O1 (stereo not given)	0.09
CCCc1nc(N2CCCC(c3nc(-c4ccccc4)no3)C2)no1 (stereo not given)	1
Cc1cccc2nc(C(=O)NCCc3n[nH]c(=O)[nH]3)c(F)n12	0.57
Cc1oc2ccc(O)c(CN(C)Cc3ccccc3)c2c1C(=O)Nc1cccc(Cl)c1C	-1.76
COCC(=O)N1CCc2[nH]cnc2C12CCN(C(=O)C(C)c1ccccc1)CC2 (stereo not given)	-0.81
COCCNC(=O)CCCn1c(=O)c2cc(OC)c(OC)cc2n(CC(=O)Nc2ccc(F)cc2)c1=O	0.67
COCC1CCCN1S(=O)(=O)c1cccc(C(=O)N2CCC(C#N)CC2)c1 (stereo not given)	0.14
Cc1cc(C)n2nc(CC(=O)N(Cc3ccsc3)CC(C)C)nc2n1	-1.24
O=C(Cn1ncc2c3ccccc3n(Cc3ccccc3)c2c1=O)NCCc1ccc(Cl)cc1	0.29
CS(=O)(=O)c1ccc(-c2ccc(C(O)CN3CCOCC3)cc2)cc1 (stereo not given)	0.48
COc1cc(C)c(C)cc1S(=O)(=O)NCCCN(C)C1CCCC1	-1.45
CCCCN(CCCNC(=O)c1cc(Nc2cccc(SC)c2)nc2ccccc12)Cc1ccccc1	3.17*
COC(=O)c1ccc(NC(=O)CN(CCc2ccccc2)S(=O)(=O)c2ccc(OC)cc2)cc1	3
Cc1ccc(CSc2oc(-c3ccco3)nc2S(=O)(=O)c2ccc(C)cc2)cc1	-0.02
Cc1[nH]n(-c2ccccc2)c(=O)c1C(c1cc(Cl)ccc1O)c1c(C)[nH]n(-c2ccccc2)c1=O	-4.28
SMILES	Bm FixLJ act
O=C(Cc1ccccc1)Nc1c(C(=O)c2ccccc2)oc2ccccc12	3.1*
CCCN1CCN(C(=O)Cn2ncc3c4ccccc4n(Cc4cccc(Cl)c4)c3c2=O)CC1	14.1*
Cc1cccc(NC(=O)CCS(=O)(=O)c2cc(Br)cc3c2N(C(=O)C2CC2)CC3)c1C	0.77
COc1ccc(NC(=O)CSc2oc(-c3cccs3)nc2S(=O)(=O)c2ccc(C)cc2)c(OC)c1	-1.31
CCC(=O)N1CCc2cc(Br)cc(S(=O)(=O)CCC(=O)Nc3cccc(C)c3C)c21	3.42*
COc1ccccc1-c1nc(S(=O)(=O)c2ccc(Cl)cc2)c(N2CCCCCC2)o1	-0.45
CCCCNc1cc(NC2CCCCC2)c2c3c(onc13)-c1ccccc1C2=O	4.15*
COC(=O)CN1C(C(=O)c2ccccc2)=C(OC(=O)c2ccc(F)cc2)c2ccccc2S1(=O)=O	1.56
CCOc1ccccc1NC(=O)Cn1c(=O)n(CCCC(=O)NCCc2ccc(C)cc2)c(=O)c2ccccc21	-2.59
Cc1cn2c(=O)cc(COc3ccc(NC(=O)c4cccc(F)c4)cc3)nc2s1	0.24
Cc1ccc(NC(=O)c2oc3ccccc3c2NC(=O)Cc2ccccc2)cc1	-0.81
Cc1cccc(C)c1NC(=O)Cn1c(=O)n(Cc2ccc(C(=O)NCc3ccco3)cc2)c(=O)c2sccc21	-4.42
Cc1noc(C)c1-c1ccc(S(=O)(=O)NCCn2cncn2)s1	-0.75
Cc1ccc(S(=O)(=O)N2CC(N3CCN(c4ncccc4Cl)CC3)C2)cc1	1.27
CCc1ccc(OCC(=O)Nc2c(C(=O)c3ccccc3)oc3ccccc23)cc1	-1.92
CCCN1C(C(=O)c2ccccc2)=C(OC(=O)C(C)(C)C)c2ccccc2S1(=O)=O	0.47
CCc1ccc(-c2nn(-c3ccc(OC)cc3)c3c2cnc2ccc(OC)cc23)cc1	1.08
COc1ccc(C2=C(N3CCN(c4cc(C)ccc4C)CC3)c3ccccc3C2=O)cc1	-0.78
Cc1ccccc1NC(=O)CCS(=O)(=O)c1cc(Br)cc2c1N(C(=O)C1CC1)CC2	0.43
COc1ccc(C(=O)c2oc3ccccc3c2NC(=O)c2ccc(F)cc2)cc1	-0.26
CC(=O)c1ccc(NC(=O)C2CCCN(S(=O)(=O)c3ccc(Br)s3)C2)cc1 (stereo not given)	3.21*
Cn1c(CO)nnc1C1CCN(C(=O)CC(Cc2ccccc2)c2ccco2)CC1 (stereo not given)	-2.7
